Assay results reported in PubChem BioAssay AID916 (National Center for Advancing Translational Sciences (NCATS), 2007).
Inconclusive results are not listed. Active and inactive are the calls of the source. Calls follow the shape of the dose curve; as a rule, active = well fitted activation curve with a large enough effect in the signal ratio, with a control signal flat (not every such curve was filed as active); inconclusive = small, poorly fitted or top-dose-only effect, or a change in a side signal; inactive = flat fitted curve, though single readings scatter; the % refers to the signal ratio.

Test: Confirmation Concentration-Response Assay for Cell signaling CRE-BLA (Fsk stim)
Settings: CHO CRE-bla reporter (cAMP response element driving beta-lactamase), NKH477 EC10 stim, FRET ratio; series mostly up to 38.3 µM; activation: at the top concentration
Method in brief: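 CRE-bla CHO cells in Opti-MEM with 0.5% dialyzed FBS, compound titrations with EC10 NKH 477 (water-soluble forskolin), 3 hours at 37 degrees C. CCF4 loading 2 hours at room temperature. %Activity from 460nm/530nm ratio; AC50 values derived.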

Structure (SMILES) | activation | Potency
CN1C(=O)NC(c2ccccc2)C2=C1CN(Cc1ccccc1)C2=O (stereo not given) | -8.37% (inactive) | 
CCCN(CCC)c1nc2ccccc2n2c(C)nnc12 |  | 12.6 µM (active)
COc1cc(C2NC(=O)NC(C)=C2C(=O)OC(C)(C)C)ccc1OCC(N)=O (stereo not given) | -1.41% (inactive) | 
Cc1cc(-c2nnc3n2N=C(c2ccc(-c4ccccc4)cc2)CS3)n[nH]1 |  | 12.6 µM (active)
Nc1nc(CSCc2ccccc2)nc(N2CCOCC2)n1 | 22.1% (inactive) | 
